Measurements as given in PubChem BioAssay AID1159580 (chemical genetic matrix, 2015).
Where “and” joins values, the source holds several entries; their conditions need not be identical. Identical values can stand only once. Hit rate of the full screen: of about 5,500 compounds, about 2,000 (36%) were called active. Not shown: some 18% with an inconclusive outcome. No stated cut-off is given here; in the data, active means normalized growth mostly below about 0.91 (no sharp cut-off); inconclusive means no clear call, values can overlap the other calls; inactive means mostly above about 0.92. Some of the results follow.

Test: chemical genetic growth profiling, strain panel (AID 1159580);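 further: tested at 20 µM; growth read once vehicle control cultures reached saturation at 30 °C; 1 = growth at the plate median or of vehicle wells; lower values mean less growth of the strain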
Conditions: S. cerevisiae deletion strains, growth OD

Measured: normalized growth

CC(=O)Oc1ccc(C(c2ccc(OC(C)=O)cc2)c2ccccn2)cc1
inactive: locus YAL021C, strain ccr4, hits give low values 1.02 | locus YAL026C, strain drs2, hits give low values 1.02 | locus YAL030W, strain snc1, hits give low values 1.01 | locus YBL061C, strain skt5, hits give low values 1.01 | locus YBR009C, strain hhf1, hits give low values 1.04 | locus YBR021W, strain FUR4, hits give low values 0.998 | locus YBR023C, strain chs3, hits give low values 1.02 | locus YBR171W, strain sec66, hits give low values 1.02 | locus YBR229C, strain ROT2, hits give low values 0.969 | locus YBR231C, strain swc5, hits give low values 0.997 | locus YBR279W, strain paf1, hits give low values 1.01 | locus YCL011C, strain gbp2, hits give low values 1.02 | locus YCL016C, strain dcc1, hits give low values 1.02 | locus YCL029C, strain bik1, hits give low values 0.988 | locus YCL069W, strain vba3, hits give low values 1.01 | locus YCR088W, strain abp1, hits give low values 1.02 | locus YDL005C, strain med2, hits give low values 1.01 | locus YDL035C, strain GPR1, hits give low values 1.03 | locus YDL040C, strain nat1, hits give low values 1.01 | locus YDL074C, strain BRE1, hits give low values 0.995 | locus YDL101C, strain DUN1, hits give low values 0.974 | locus YDL185W, strain tfp1, hits give low values 0.993 | locus YDL192W, strain arf1, hits give low values 0.984 | locus YDR001C, strain nth1, hits give low values 1.02 | locus YDR069C, strain doa4, hits give low values 1.01 | locus YDR101C, strain arx1, hits give low values 0.996 | locus YDR137W, strain rgp1, hits give low values 1.02 | locus YDR150W, strain NUM1, hits give low values 0.99 | locus YDR159W, strain sac3, hits give low values 0.993 | locus YDR162C, strain NBP2, hits give low values 1.03 | locus YDR195W, strain ref2 0.985 | locus YDR297W, strain sur2, hits give low values 1.02 | locus YDR318W, strain mcm21, hits give low values 0.994 | locus YDR334W, strain swr1, hits give low values 1.02 | locus YDR335W, strain msn5, hits give low values 1.02 | locus YDR388W, hits give low values 0.987 | locus YDR392W, strain spt3, hits give low values 1.03 | locus YDR502C, strain sam2, hits give low values 0.999 | locus YEL003W, strain gim4, hits give low values 1.02 | locus YEL037C, strain rad23, hits give low values 1.02 | locus YEL061C, strain CIN8 (second series), hits give low values 1.01 | locus YEL061C, strain CIN8, hits give low values 0.99 | locus YER015W, strain faa2, hits give low values 1.01 | locus YER016W, strain bim1, hits give low values 1.03 | locus YER110C, hits give low values 0.977 | locus YER111C, strain swi4, hits give low values 1.01 | locus YER155C, strain BEM2 (second series), hits give low values 1.03 | locus YER155C, strain BEM2, hits give low values 0.983 | locus YER167W, strain BCK2, hits give low values 1 | locus YFR010W, strain ubp6, hits give low values 0.996 | locus YGL078C, strain dbp3, hits give low values 0.991 | locus YGL086W, strain mad1, hits give low values 0.982 | locus YGL167C, strain pmr1, hits give low values 1.03 | locus YGL173C, strain kem1, hits give low values 1.02 | locus YGL227W, strain vid30, hits give low values 1.01 | locus YGL240W, strain doc1, hits give low values 1 | locus YGL248W, strain PDE1, hits give low values 0.966 | locus YGL253W, strain hxk2, hits give low values 1.03 | locus YGR135W, strain pre9, hits give low values 0.996 | locus YGR229C, strain SMI1, hits give low values 1.01 | locus YGR252W, strain gcn5, hits give low values 0.961 | locus YHR013C, strain ard1, hits give low values 1.06 | locus YHR027C, strain rpn1, hits give low values 1.02 | locus YHR030C, strain SLT2, hits give low values 0.99 and 1.02 | locus YHR079C, strain IRE1 (second series), hits give low values 0.993 | locus YHR079C, strain IRE1, hits give low values 0.983 | locus YHR094C, strain hxt1, hits give low values 0.989 | locus YHR129C, strain ARP1, hits give low values 0.989 | locus YHR142W, strain chs7, hits give low values 1.01 | locus YHR200W, strain rpn10, hits give low values 0.984 | locus YIL066C, strain RNR3, hits give low values 1.02 | locus YIL073C, strain SPO22, hits give low values 1.01 | locus YIL125W, strain kgd1, hits give low values 0.985 | locus YIR030C, strain dcg1, hits give low values 0.999 | locus YJL092W, strain hpr5, hits give low values 1.01 | locus YJL095W, strain BCK1 (second series), hits give low values 1.03 | locus YJL095W, strain BCK1, hits give low values 0.975 and 1 | locus YJL115W, strain asf1, hits give low values 1.01 | locus YJL129C, strain trk1, hits give low values 1.03 | locus YJL134W, strain LCB3, hits give low values 0.987 | locus YJL154C, strain vps35, hits give low values 1.01 | locus YJL164C, strain tpk1, hits give low values 1.02 | locus YJL166W, strain qcr8, hits give low values 1 | locus YJL168C, strain set2, hits give low values 0.985 | locus YJL187C, strain SWE1 (second series), hits give low values 0.967 | locus YJR043C, strain POL32, hits give low values 1.02 | locus YJR066W, strain TOR1, hits give low values 0.976
